These results are taken from PubChem BioAssay.

Unmarked numbers belong to inactive results. For part of these data: Potency and affinity values are given separately. Active and inactive are the calls of the source. Unless noted, the rule behind the calls is not given here.

The nature of test [1]: antimalarial activity against Dd2 strain (AID 2302;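 active = growth inhibition above 50% at the single 2 µM test dose, taken to imply half-maximal potency below 2 µM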;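 note: 0% = DMSO untreated growth and 100% = chloroquine plus artemisinin killed control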). Particulars: P. falciparum Dd2 in RBCs, LDH growth readout, 72 h; at 2 µM; stronger effect = higher value.
A short description of test [2]: human hepatoma cell viability loss – ATP luminescence, cytotoxicity control for P. falciparum antimalarial project, primary screen (AID 2303;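 active = inhibition above 50%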;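 note: 0% = DMSO wells and 100% = digitonin-killed cells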). Particulars: HepG2 viability, 24-48 h, at 10 µM, stronger effect = higher value.
The target of test [3] is L-lactate dehydrogenase (Plasmodium falciparum (isolate CDC / Honduras)) (UniProt Q27743). Kind of test: PfLDH activity inhibition – cell lysate, 3D7 strain, counter-screen for P. falciparum growth inhibition project (AID 2304).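 Note: 0% = vehicle and 100% = reference inhibitor.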 Particulars: P. falciparum 3D7 crude extract, LDH APAD/NBT absorbance; at 2 µM; stronger effect = higher value. On the technique in general: The purpose of a counterscreen is to sort out artefacts and off-target activity.

The nature of test [4]: inhibition of 3D7 malaria parasite growth – strain 3D7 (AID 2306).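 Note: 0% = DMSO wells and 100% = chloroquine plus artemisinin control wells.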 To be noted: P. falciparum 3D7 erythrocytic growth, LDH absorbance, 72 h; at 2 µM; stronger effect = higher value.
In test [5] the target is Calcium-dependent protein kinase 1 (Plasmodium falciparum (isolate 3D7)) (UniProt P62344). Kind of test: PfCDPK1 kinase inhibitors, biochemical, TCAMS library (AID 1159585; cut-off not given, nearly all actives have IC50 up to about 0.98 µM;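 note: inhibitors leave more ATP so luminescence rises with inhibition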). Particulars: recombinant PfCDPK1, Kinase-Glo ATP depletion luminescence.
For test [6], the target named is Plasmodium falciparum protein kinase 6 (PK6, PF3D7_1337100) (UniProt Q8IDW1). Kind of test: PfPK6 kinase inhibitors, biochemical, TCAMS library (AID 1159586). Particulars: recombinant PfPK6, Kinase-Glo ATP depletion luminescence. (Kinase-Glo measures the ATP left after a reaction by luminescence.)
Test [7] concerns the target Protein kinase 7 (PK7), Plasmodium falciparum 3D7 (PF3D7_0213400) (UniProt Q7YTF7). Kind of test: inhibition of Plasmodium PK7 catalytic activity – biochemical, TCAMS antimalarial set, Kinase-Glo luminescence (AID 1159587). To be noted: recombinant PfPK7, Kinase-Glo ATP depletion luminescence.
For test [8], the target named is Calcium-dependent protein kinase 4 (Plasmodium falciparum (isolate 3D7)) (UniProt Q8IBS5). Kind of test: PfCDPK4 kinase inhibitors, biochemical, TCAMS library (AID 1159588; cut-off not given, nearly all actives have IC50 up to about 0.91 µM). Particulars: recombinant PfCDPK4, Kinase-Glo ATP depletion luminescence.
Sequence of Calcium-dependent protein kinase 4 (Plasmodium falciparum (isolate 3D7)) (Q8IBS5 whole entry, looked up): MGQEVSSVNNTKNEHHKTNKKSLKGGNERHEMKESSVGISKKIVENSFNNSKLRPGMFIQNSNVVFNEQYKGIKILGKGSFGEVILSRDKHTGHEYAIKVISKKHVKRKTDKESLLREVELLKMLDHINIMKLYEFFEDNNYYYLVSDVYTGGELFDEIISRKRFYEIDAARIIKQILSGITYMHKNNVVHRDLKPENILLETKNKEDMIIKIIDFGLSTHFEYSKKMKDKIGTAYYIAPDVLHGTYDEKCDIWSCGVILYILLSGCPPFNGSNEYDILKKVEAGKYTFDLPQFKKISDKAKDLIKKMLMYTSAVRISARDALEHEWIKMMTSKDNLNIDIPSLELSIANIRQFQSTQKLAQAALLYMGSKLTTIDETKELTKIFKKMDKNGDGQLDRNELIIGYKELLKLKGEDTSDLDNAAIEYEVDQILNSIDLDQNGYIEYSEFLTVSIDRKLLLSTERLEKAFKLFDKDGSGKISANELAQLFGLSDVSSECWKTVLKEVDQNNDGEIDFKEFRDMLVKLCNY

Sequence of Plasmodium falciparum protein kinase 6 (PK6, PF3D7_1337100) (Q8IDW1 1-305): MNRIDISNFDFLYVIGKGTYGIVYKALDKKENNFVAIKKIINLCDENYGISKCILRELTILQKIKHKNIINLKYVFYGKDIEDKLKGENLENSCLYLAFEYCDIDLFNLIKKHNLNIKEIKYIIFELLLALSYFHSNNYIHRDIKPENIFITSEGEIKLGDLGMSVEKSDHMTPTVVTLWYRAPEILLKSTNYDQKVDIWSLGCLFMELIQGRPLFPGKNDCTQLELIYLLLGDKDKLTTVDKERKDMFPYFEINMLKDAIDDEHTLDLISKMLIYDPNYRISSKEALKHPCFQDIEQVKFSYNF
Sequence of Protein kinase 7 (PK7), Plasmodium falciparum 3D7 (PF3D7_0213400) (Q7YTF7 1-343): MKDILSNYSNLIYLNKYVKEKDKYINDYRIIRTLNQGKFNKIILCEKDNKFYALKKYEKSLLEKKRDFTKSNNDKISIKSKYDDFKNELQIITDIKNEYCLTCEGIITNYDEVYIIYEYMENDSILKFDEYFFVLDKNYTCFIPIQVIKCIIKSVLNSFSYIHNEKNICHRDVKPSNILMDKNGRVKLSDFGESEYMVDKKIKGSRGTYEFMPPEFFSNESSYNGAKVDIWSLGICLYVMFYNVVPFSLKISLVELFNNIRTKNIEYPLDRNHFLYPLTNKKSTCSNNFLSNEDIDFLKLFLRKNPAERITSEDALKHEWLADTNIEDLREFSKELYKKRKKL
Sequence of Calcium-dependent protein kinase 1 (Plasmodium falciparum (isolate 3D7)) (P62344 whole entry, looked up): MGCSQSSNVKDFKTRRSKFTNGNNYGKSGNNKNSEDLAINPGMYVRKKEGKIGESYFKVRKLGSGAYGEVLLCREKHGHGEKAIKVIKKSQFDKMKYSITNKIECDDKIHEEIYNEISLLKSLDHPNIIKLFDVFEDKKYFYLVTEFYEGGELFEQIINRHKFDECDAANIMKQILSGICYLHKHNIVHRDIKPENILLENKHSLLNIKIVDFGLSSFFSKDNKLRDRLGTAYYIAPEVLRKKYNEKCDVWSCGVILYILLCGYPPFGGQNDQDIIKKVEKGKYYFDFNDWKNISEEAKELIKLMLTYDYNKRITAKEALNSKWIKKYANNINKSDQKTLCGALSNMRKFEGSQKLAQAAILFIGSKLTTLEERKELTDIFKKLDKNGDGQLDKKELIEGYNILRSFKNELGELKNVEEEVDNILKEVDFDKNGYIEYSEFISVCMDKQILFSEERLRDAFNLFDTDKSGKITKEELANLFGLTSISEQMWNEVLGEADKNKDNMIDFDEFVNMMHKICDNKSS
Sequence of L-lactate dehydrogenase (Plasmodium falciparum (isolate CDC / Honduras)) (Q27743 whole entry, looked up): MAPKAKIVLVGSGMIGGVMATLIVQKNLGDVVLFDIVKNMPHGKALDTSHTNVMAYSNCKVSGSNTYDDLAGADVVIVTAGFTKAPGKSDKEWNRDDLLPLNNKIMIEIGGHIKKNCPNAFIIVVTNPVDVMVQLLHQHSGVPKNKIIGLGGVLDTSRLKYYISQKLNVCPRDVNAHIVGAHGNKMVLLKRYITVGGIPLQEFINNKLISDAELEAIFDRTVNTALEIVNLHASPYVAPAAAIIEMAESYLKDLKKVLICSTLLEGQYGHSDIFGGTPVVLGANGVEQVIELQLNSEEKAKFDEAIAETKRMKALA

Usually inhibition stands for the drop in the measured response relative to a control, in per cent. In the case of `Cc1c(F)cc(C(=O)NC2CC2)cc1-c1ccc2c(cnn2S(=O)(=O)c2ccc(F)c(F)c2)c1`, the growth inhibition in test [1] was 76% (active); in test [4] it was 91% (active). Besides, the inhibition in test [2] was 49%; in test [3] it was -2%. Also, the outcome in test [5], in test [6], in test [7] and in test [8] was inactive.
In the case of `CCCCCCN1CCCN(Cc2cccc(NC(=O)c3cc4ccccc4s3)c2)CC1`, the growth inhibition in test [1] was 53% (active); in test [4] it was 88% (active). In addition, the inhibition was 31% in test [2] and 6% in test [3]. Moreover, the result in test [5], in test [6], in test [7] and in test [8] was inactive.
Regarding `COc1ccc2nccc([C@@H](O)CN3CCC(NCc4ccc5nsnc5c4)CC3)c2c1`, the growth inhibition in test [1] is 64% (active); in test [4] it was 95% (active). The inhibition in test [2] was 12%; in test [3], 3%. For the same compound, the result in test [5], in test [6], in test [7] and in test [8] was inactive.
